Experimental data: PubChem BioAssay AID1159580 (chemical genetic matrix, 2015)
“And” between values parts separate entries of the source, which are not always exact repeats. Identical values can stand only once. The whole screen tested about 5,500 compounds, of which about 2,000 (36%) were called active. About 18% were inconclusive and are not listed. Cut-off read from the data, not from the text of the source: active = normalized growth mostly below about 0.91 (no sharp cut-off); inconclusive = no clear call, values can overlap the other calls; inactive = mostly above about 0.92. This is one part of the list.

Assay: chemical genetic growth profiling, strain panel (AID 1159580);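 note: tested at 20 µM; growth read once vehicle control cultures reached saturation at 30 °C; 1 = growth at the plate median or of vehicle wells; lower values mean less growth of the strain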
Details: S. cerevisiae deletion strains, growth OD

Measured: normalized growth

CN(C)C(=O)Oc1cccc([N+](C)(C)C)c1
inactive: locus YAL021C, strain ccr4, stronger effect = lower value 0.987 | locus YAL026C, strain drs2, stronger effect = lower value 1 | locus YAL030W, strain snc1, stronger effect = lower value 1 | locus YAL040C, strain CLN3, stronger effect = lower value 1 | locus YBL061C, strain skt5, stronger effect = lower value 1.01 | locus YBR009C, strain hhf1, stronger effect = lower value 1 | locus YBR021W, strain FUR4, stronger effect = lower value 0.992 | locus YBR023C, strain chs3, stronger effect = lower value 0.988 | locus YBR171W, strain sec66, stronger effect = lower value 0.992 | locus YBR229C, strain ROT2, stronger effect = lower value 0.985 | locus YBR231C, strain swc5, stronger effect = lower value 0.988 | locus YBR279W, strain paf1, stronger effect = lower value 1 | locus YCL011C, strain gbp2, stronger effect = lower value 0.996 | locus YCL016C, strain dcc1, stronger effect = lower value 0.992 | locus YCL029C, strain bik1, stronger effect = lower value 0.978 | locus YCL061C, strain MRC1 (second series), stronger effect = lower value 1 | locus YCL061C, strain MRC1, stronger effect = lower value 0.996 | locus YCL069W, strain vba3, stronger effect = lower value 1 | locus YCR088W, strain abp1, stronger effect = lower value 0.99 | locus YDL005C, strain med2, stronger effect = lower value 0.983 | locus YDL035C, strain GPR1, stronger effect = lower value 0.997 | locus YDL040C, strain nat1, stronger effect = lower value 0.992 | locus YDL074C, strain BRE1, stronger effect = lower value 1.05 | locus YDL101C, strain DUN1, stronger effect = lower value 0.986 | locus YDL134C, strain PPH21, stronger effect = lower value 0.987 | locus YDL185W, strain tfp1, stronger effect = lower value 0.98 | locus YDL192W, strain arf1, stronger effect = lower value 0.98 | locus YDR001C, strain nth1, stronger effect = lower value 0.998 | locus YDR069C, strain doa4, stronger effect = lower value 0.978 | locus YDR101C, strain arx1, stronger effect = lower value 0.977 | locus YDR137W, strain rgp1, stronger effect = lower value 1.01 | locus YDR150W, strain NUM1, stronger effect = lower value 1 | locus YDR159W, strain sac3, stronger effect = lower value 0.978 | locus YDR162C, strain NBP2, stronger effect = lower value 0.999 | locus YDR195W, strain ref2 1.01 | locus YDR297W, strain sur2, stronger effect = lower value 0.996 | locus YDR318W, strain mcm21, stronger effect = lower value 0.98 | locus YDR334W, strain swr1, stronger effect = lower value 1 | locus YDR335W, strain msn5, stronger effect = lower value 1.01 | locus YDR363W, strain ESC2, stronger effect = lower value 1.04 | locus YDR388W, stronger effect = lower value 0.986 | locus YDR392W, strain spt3, stronger effect = lower value 0.996 | locus YDR502C, strain sam2, stronger effect = lower value 0.977 | locus YEL003W, strain gim4, stronger effect = lower value 1.01 | locus YEL037C, strain rad23, stronger effect = lower value 0.998 | locus YEL061C, strain CIN8 (second series), stronger effect = lower value 1 | locus YEL061C, strain CIN8, stronger effect = lower value 0.994 | locus YER002W, strain NOP16, stronger effect = lower value 1.01 | locus YER015W, strain faa2, stronger effect = lower value 1 | locus YER016W, strain bim1, stronger effect = lower value 1.01 | locus YER110C, stronger effect = lower value 0.991 | locus YER111C, strain swi4, stronger effect = lower value 1.02 | locus YER155C, strain BEM2 (second series), stronger effect = lower value 1.01 | locus YER155C, strain BEM2, stronger effect = lower value 0.974 | locus YER167W, strain BCK2, stronger effect = lower value 0.987 | locus YFR010W, strain ubp6, stronger effect = lower value 0.996 | locus YGL078C, strain dbp3, stronger effect = lower value 0.983 | locus YGL086W, strain mad1, stronger effect = lower value 0.997 | locus YGL167C, strain pmr1, stronger effect = lower value 1.07 | locus YGL173C, strain kem1, stronger effect = lower value 1.01 | locus YGL227W, strain vid30, stronger effect = lower value 0.992 | locus YGL240W, strain doc1, stronger effect = lower value 0.986 | locus YGL248W, strain PDE1, stronger effect = lower value 0.993 | locus YGL253W, strain hxk2, stronger effect = lower value 1.01 | locus YGR135W, strain pre9, stronger effect = lower value 0.981 | locus YGR229C, strain SMI1, stronger effect = lower value 1.02 and 1.01 | locus YGR252W, strain gcn5, stronger effect = lower value 1.06 | locus YHR013C, strain ard1, stronger effect = lower value 1.02 | locus YHR027C, strain rpn1, stronger effect = lower value 0.99 | locus YHR030C, strain SLT2, stronger effect = lower value 0.992 and 0.979 | locus YHR079C, strain IRE1 (second series), stronger effect = lower value 0.979 | locus YHR079C, strain IRE1, stronger effect = lower value 0.961 | locus YHR094C, strain hxt1, stronger effect = lower value 0.989 | locus YHR129C, strain ARP1, stronger effect = lower value 0.989 | locus YHR142W, strain chs7, stronger effect = lower value 1.03 | locus YHR200W, strain rpn10, stronger effect = lower value 0.981 | locus YIL066C, strain RNR3, stronger effect = lower value 0.996 | locus YIL073C, strain SPO22, stronger effect = lower value 0.965 | locus YIL125W, strain kgd1, stronger effect = lower value 0.998 | locus YIR030C, strain dcg1, stronger effect = lower value 0.983 | locus YJL092W, strain hpr5, stronger effect = lower value 0.996 | locus YJL095W, strain BCK1 (second series), stronger effect = lower value 0.996 | locus YJL095W, strain BCK1, stronger effect = lower value 1.01 and 0.988 | locus YJL115W, strain asf1, stronger effect = lower value 1 | locus YJL129C, strain trk1, stronger effect = lower value 0.987 | locus YJL134W, strain LCB3, stronger effect = lower value 0.986 | locus YJL154C, strain vps35, stronger effect = lower value 1.01 | locus YJL164C, strain tpk1, stronger effect = lower value 1.01 | locus YJL166W, strain qcr8, stronger effect = lower value 0.999 | locus YJL168C, strain set2, stronger effect = lower value 0.988 | locus YJL187C, strain SWE1 (second series), stronger effect = lower value 0.987 | locus YJL187C, strain SWE1, stronger effect = lower value 0.992 | locus YJR043C, strain POL32, stronger effect = lower value 1.02 | locus YJR066W, strain TOR1, stronger effect = lower value 0.947
